Records with an inconclusive call do not appear. The source made the active and inactive calls. Unless noted, the call rests on the fitted dose curve; in most records, active means well fitted curve in the direction sought with a large enough effect; inconclusive means small, poorly fitted or top-dose-only effect, or another doubt; inactive means no such curve, though single readings can be large; an effect the other way counts as inactive or inconclusive.
Experiments:
[1] = molecular target: Lysosomal acid glucosylceramidase (Homo sapiens) (UniProt P04062); test: Glucocerebrosidase-p2 (AID 348; in the data active means potency below about 10 µM; further: potency means the concentration at half of the fitted maximal effect); details: purified GBA, blue fluorogenic substrate, 40 min
Outline: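 Normal human glucocerebrosidase (0.2 nM) with blue fluorogenic substrate (80 uM final) in citrate/phosphate pH 5.9 with 10mM sodium taurocholate, 0.01% tween-20; 40 min RT, NaOH/glycine stop; fluorescence Ex 365/Em 440; AC50 from a titration from 0.6 nM upwards.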

[2] = AP1 Signaling Pathway (AID 357; active means well fitted curve in either direction with a large enough effect, not every such curve was filed as active;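 further: ME-180 reporter cells stimulated with EGF at its EC50 level; on the % scale 0 is the no-effect control and ±100 the full control effect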); details: ME-180 AP-1-bla reporter, EGF-induced, beta-lactamase ratio, 5 h; at 7.69 µM (top of the series) unless noted
Outline: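 Beta-lactamase reporter under AP-1 response element, ME-180 background. Stimulus: EC50 EGF. Compound exposure 5 h, 37 °C. Detection: CCF4, 2.5 h RT, 460/530 nm. Values: AC50 from titration.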

[3] = molecular target: Cytochrome P450 1A2 (Homo sapiens) (UniProt P05177); test: p450-cyp1a2 (AID 410; calls by dose curve; further: potency means the concentration at half of the fitted maximal effect); details: recombinant CYP1A2, luciferin-ME demethylation, luminescence; series mostly up to 57 µM
Outline: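 Luminescent demethylation readout: Luciferin-ME (100uM, equal to Km) turned over by 20nM CYP1A2 for 60 min at room temperature after NADPH regeneration addition, following 10 min compound preincubation. Normalization used 57 uM furafylline as full inhibition.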

[4] = NFAT Signaling Pathway (AID 444; active means well fitted curve in either direction with a large enough effect, not every such curve was filed as active;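 further: carbachol stimulus at about its EC50 of 1 µM final; on the % scale 0 is the no-effect control and ±100 the full control effect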); details: Jurkat NFAT-bla M1, carbachol, beta-lactamase ratio, 5 h; at 7.69 µM (top of the series) unless noted
Outline: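 Read-out: CCF4 FRET ratio (460 nm/530 nm) after 1 h RT dye loading, used for %activity and AC50 from titration series. Cells: Jurkat NFAT-β-lactamase/M1 line, treated with compound plus 1 uM carbachol for 5 h, 37 °C.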

[5] = molecular target: Glucocorticoid receptor (Homo sapiens) (UniProt P04150); test: GR-GFP Redistribution (AID 450;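 active means compounds whose dose series gives a full or clear partial fitted curve of increased nuclear translocation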; further: potency means the concentration at half of the fitted maximal effect); details: U2OS GR-GFP nuclear translocation, laser cytometry, 2 h
[6] = molecular target: Glucocorticoid receptor (Homo sapiens) (UniProt P04150); test: GR-EFC Redistribution (AID 451; calls by dose curve; further: potency means the concentration at half of the fitted maximal effect); details: CHO-K1 GR-EFC translocation, beta-gal luminescence, 2 h
Outline: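 Translocation of GR-ED fusion to nuclear EA restores b-gal, read by luminescence after 1 h room-temperature detection. Engineered CHO-K1 biosensor cells, 1,000/well, exposed 2 h at 37 C to titrations up to 46 uM final.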

[7] = molecular target: 3',5'-cyclic-AMP phosphodiesterase 4B (Homo sapiens) (UniProt Q07343); test: qHTS Assay for Inhibitors of PDE-IV (AID 607; active means well fitted activation curve with a large enough effect in the main read-out, with a control signal flat, not every such curve was filed as active; further: % of control where 0% means no effect); details: HEK293 ACTOne CNG channel cells, membrane potential fluorescence; series mostly up to 22.9 µM
Outline: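 ACTOne HEK293 cells carry a modified cAMP-gated CNG channel and express endogenous PDE4; plated 1000 cells/well, compounds up to 22.9 uM final. Membrane-potential dye fluorescence (ex 535/em 590) was read; parental cells received 10 uM forskolin + 100 uM RO 20-1724.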

[8] = molecular target: Dual specificity protein kinase CLK4 (Homo sapiens) (UniProt Q9HAZ1); test: qHTS Assay for Inhibitors of CDC-like Kinase 4 (Kinase-Glo Assay) (AID 1770); details: recombinant Clk4, Kinase-Glo ATP depletion luminescence; series mostly up to 66.7 µM; further: nearly all actives have a fitted effect of over 65% in size; further: potency means the concentration at half of the fitted maximal effect
Outline: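 Luminescent ATP-depletion read-out (Kinase-Glo) after 4.5 h room-temperature reaction of Clk4 (25 nM final) with RS peptide (100 uM) and ATP (1 uM), pH 7.5 Tris buffer with MgCl2 and DTT.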

[9] = molecular target: Dual specificity protein kinase CLK4 (Homo sapiens) (UniProt Q9HAZ1); test: qHTS Assay for Inhibitors of CDC-like Kinase 4 (ADP-Glo Assay) (AID 1771); details: recombinant CLK4, ADP-Glo luminescence; series mostly up to 80 µM; further: nearly all actives have a fitted effect of over 70% in size; further: potency means the concentration at half of the fitted maximal effect
Outline: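 ADP production was read by ADP-Glo luminescence after residual ATP depletion, following 1 h room-temperature reaction of 25 nM Clk4, 1 uM ATP and 100 uM RS peptide with MgCl2, EGTA, DTT and Triton X-100.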

[10] = molecular target: Dual specificity protein kinase CLK4 (Homo sapiens) (UniProt Q9HAZ1); test: qHTS Assay for Inhibitors of CDC-like Kinase 4 (ADP-FP Assay) (AID 1795); details: Transcreener ADP fluorescence polarization; series mostly up to 50 µM; further: nearly all actives have a fitted effect of over 60% in size; further: potency means the concentration at half of the fitted maximal effect
Outline: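 Kinase activity was measured as ADP production using Transcreener orange tracer (4 nM) and ADP antibody (1 ug/mL) fluorescence polarization, with ADP calculated from a calibration curve. The 1 h reaction contained 6.25 nM Clk4, 1 uM ATP and 100 uM RS peptide at pH 7.5 with Mg2+.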

[11] = molecular target: Ubiquitin carboxyl-terminal hydrolase 1 (Homo sapiens) (UniProt O94782); test: Inhibitors of USP1/UAF1: Pilot qHTS (AID 504865); details: purified USP1/UAF1, Ub-rhodamine cleavage fluorescence; series mostly up to 54.9 µM;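 further: rhodamine fluorescence freed from ubiquitin-rhodamine substrate followed over time; top concentration of the series differs between compounds; on the % scale 0 is the no-effect control and ±100 the full control effect; nearly all actives have a fitted effect of over 35% in size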
Outline: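 Deubiquitinase activity followed as kinetic rhodamine fluorescence release from 150 nM Ub-Rho. 1 nM USP1/UAF1 with compound, after 15 min room-temperature preincubation, in HEPES pH 7.8 buffer containing TCEP, EDTA, BSA and Tween-20.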

[12] = Primary qHTS for small molecule stabilizers of the endoplasmic reticulum resident proteome: Secreted ER Calcium Modulated Protein (SERCaMP) assay (AID 1508630); details: SH-SY5Y GLuc-SERCaMP (Gaussia luciferase released on ER calcium loss) secretion, thapsigargin, luminescence; series mostly up to 38.4 µM; further: on the % scale 0 is the no-effect control and ±100 the full control effect
Outline: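 The SH-SY5Y reporter protocol was run at 3 concentrations up to 38.3 uM (primary) or 11 concentrations (follow-up): 16 h compound, 100 nM thapsigargin for 4 h, then extracellular luciferase luminescence.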

[13] = Stat Signaling Pathway (AID 446; active means well fitted curve in either direction with a large enough effect, not every such curve was filed as active;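 further: ME-180 cervical cancer cells given 40 pM IL-6 alongside compound; SIE-controlled beta-lactamase reporter measured as 460/530 nm FRET emission ratio; on the % scale 0 is the no-effect control and ±100 the full control effect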); details: ME-180 SIE beta-lactamase reporter, IL-6 stimulated, 5 h; at 7.69 µM (top of the series) unless noted
Outline: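 Compound effects on IL-6-induced STAT reporter activity were measured in ME-180 cells. After overnight culture, cells were co-treated with 40 pM IL-6 for 5 hrs before beta-lactamase substrate loading at room temperature.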

[14] = molecular target: Mitogen-activated protein kinase 10 (Mus musculus) (UniProt Q61831); test: JNK3 AlphaScreen Assay (AID 530; active means well fitted curve in either direction with a large enough effect, not every such curve was filed as active); details: JNK3 lysate, c-Jun phosphorylation; series mostly up to 57.1 µM
Outline: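 qHTS titrations with 15 min compound pre-incubation before adding ATP (10 uM final). Read-out: AlphaScreen of Ser73-phosphorylated biotin-GST-cJun using HepG2 lysate JNK3 activated by IL-1β and TNFα.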

[15] = molecular target: Cytochrome P450 3A4 (Homo sapiens) (UniProt P08684); test: qHTS Assay for Inhibitors and Substrates of Cytochrome P450 3A4 (AID 884); details: recombinant CYP3A4, Luciferin-PPXE luminescence; series mostly up to 57.1 µM; further: potency means the concentration at half of the fitted maximal effect; nearly all actives have a fitted effect of over 50% in size
Outline: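 Luminescent readout of luciferin produced by CYP3A4 (20 nM) dealkylation of Luciferin-PPXE, 25 uM (its KM). NADPH-driven reaction ran 60 min at RT after 10 min compound preincubation; data scaled to 57 uM ketoconazole as 100% inhibition.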

[16] = molecular target: Cytochrome P450 3A4 (Homo sapiens) (UniProt P08684); test: qHTS Assay for Activators of Cytochrome P450 3A4 (AID 885); details: recombinant CYP3A4, Luciferin-PPXE luminescence, 60 min; series mostly up to 57.1 µM; further: nearly all actives have a fitted effect of over 65% in size
Outline: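 CYP3A4 activity: Luciferin-PPXE O-dealkylation, 25uM substrate, 200mM KPO4, RT throughout. Read-out is luciferase luminescence; higher values reflect activation.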

[17] = qHTS Assay for Identification of Small Molecule Agonists for Hypoxia Response Element Signaling Pathway (AID 914; active means well fitted activation curve with a large enough effect in the signal ratio, with a control signal flat, not every such curve was filed as active; the % refers to the signal ratio; further: % of control where 0% means no effect); details: ME-180 (cervical carcinoma) HRE-bla reporter, beta-lactamase ratio, CoCl2, 17 h; activation: stronger effect = higher value
Outline: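 A beta-lactamase reporter under hypoxia response element control in ME-180 cells served as the system. Compound titrations plus EC50 CoCl2 ran 17 h at 37 degrees Celsius; AC50 values were fitted from %Activity.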

[18] = molecular target: Cytochrome P450 2C9 (Homo sapiens) (UniProt P11712); test: qHTS Assay for Inhibitors and Substrates of Cytochrome P450 2C9 (AID 883); details: recombinant CYP2C9, luciferin-H luminescence, 60 min; series mostly up to 57.1 µM; further: potency means the concentration at half of the fitted maximal effect; nearly all actives have a fitted effect of over 60% in size
Outline: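 Inhibition of CYP2C9 is scored as loss of luminescence, with 57uM sulphaphenazole defining 100% inhibition. Substrate Luciferin-H is used at 100uM, equal to its KM; enzyme at 10nM in 25mM KPO4, 60 min at 37C with NADPH regeneration.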

[19] = molecular target: Cytochrome P450 2D6 (Homo sapiens) (UniProt P10635); test: qHTS Assay for Inhibitors and Substrates of Cytochrome P450 2D6 (AID 891); details: recombinant CYP2D6, luciferin-ME EGE luminescence; series mostly up to 57.1 µM; further: potency means the concentration at half of the fitted maximal effect; nearly all actives have a fitted effect of over 60% in size
Outline: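 Luminescent read-out of luciferin formed by 5 nM human CYP2D6 demethylating 30 uM Luciferin-ME EGE (Km level) over 60 min at room temperature after NADPH regeneration addition. Data normalized to full inhibition by 1.43 uM quinidine.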

Chain of 3',5'-cyclic-AMP phosphodiesterase 4B (Homo sapiens) (Q07343 whole entry, looked up): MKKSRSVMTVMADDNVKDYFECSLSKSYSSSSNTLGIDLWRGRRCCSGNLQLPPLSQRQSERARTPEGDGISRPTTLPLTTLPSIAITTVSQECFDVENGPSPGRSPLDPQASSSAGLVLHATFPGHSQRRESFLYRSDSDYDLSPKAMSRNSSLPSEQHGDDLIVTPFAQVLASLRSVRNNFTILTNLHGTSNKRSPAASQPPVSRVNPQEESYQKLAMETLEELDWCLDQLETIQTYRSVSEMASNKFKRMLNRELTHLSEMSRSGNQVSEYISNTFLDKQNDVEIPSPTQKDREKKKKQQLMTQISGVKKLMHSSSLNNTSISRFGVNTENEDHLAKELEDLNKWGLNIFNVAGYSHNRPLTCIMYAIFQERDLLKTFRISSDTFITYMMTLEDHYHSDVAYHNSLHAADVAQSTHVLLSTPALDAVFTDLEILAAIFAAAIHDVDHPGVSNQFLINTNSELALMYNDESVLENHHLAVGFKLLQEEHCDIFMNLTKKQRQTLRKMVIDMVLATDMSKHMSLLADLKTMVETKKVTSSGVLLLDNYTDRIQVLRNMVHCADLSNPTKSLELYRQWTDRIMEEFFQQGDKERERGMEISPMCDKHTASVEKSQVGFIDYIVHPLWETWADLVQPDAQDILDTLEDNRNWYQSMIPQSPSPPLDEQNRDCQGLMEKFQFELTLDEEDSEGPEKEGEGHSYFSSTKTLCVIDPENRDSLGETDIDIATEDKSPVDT
Chain of Dual specificity protein kinase CLK4 (Homo sapiens) (Q9HAZ1 whole entry, looked up): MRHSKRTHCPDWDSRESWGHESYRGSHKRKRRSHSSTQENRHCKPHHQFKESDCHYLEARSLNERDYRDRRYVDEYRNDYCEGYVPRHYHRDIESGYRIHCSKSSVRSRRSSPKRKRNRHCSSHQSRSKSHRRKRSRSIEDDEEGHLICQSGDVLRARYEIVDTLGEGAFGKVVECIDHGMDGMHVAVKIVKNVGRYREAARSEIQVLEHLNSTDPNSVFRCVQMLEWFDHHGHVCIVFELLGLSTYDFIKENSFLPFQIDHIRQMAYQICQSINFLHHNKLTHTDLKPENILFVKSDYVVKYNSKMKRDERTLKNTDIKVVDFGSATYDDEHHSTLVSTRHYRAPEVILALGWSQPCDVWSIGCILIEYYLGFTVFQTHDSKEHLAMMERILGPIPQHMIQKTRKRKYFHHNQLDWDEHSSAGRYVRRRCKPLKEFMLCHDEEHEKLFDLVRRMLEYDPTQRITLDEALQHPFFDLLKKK
Chain of Cytochrome P450 3A4 (Homo sapiens) (P08684 whole entry, looked up): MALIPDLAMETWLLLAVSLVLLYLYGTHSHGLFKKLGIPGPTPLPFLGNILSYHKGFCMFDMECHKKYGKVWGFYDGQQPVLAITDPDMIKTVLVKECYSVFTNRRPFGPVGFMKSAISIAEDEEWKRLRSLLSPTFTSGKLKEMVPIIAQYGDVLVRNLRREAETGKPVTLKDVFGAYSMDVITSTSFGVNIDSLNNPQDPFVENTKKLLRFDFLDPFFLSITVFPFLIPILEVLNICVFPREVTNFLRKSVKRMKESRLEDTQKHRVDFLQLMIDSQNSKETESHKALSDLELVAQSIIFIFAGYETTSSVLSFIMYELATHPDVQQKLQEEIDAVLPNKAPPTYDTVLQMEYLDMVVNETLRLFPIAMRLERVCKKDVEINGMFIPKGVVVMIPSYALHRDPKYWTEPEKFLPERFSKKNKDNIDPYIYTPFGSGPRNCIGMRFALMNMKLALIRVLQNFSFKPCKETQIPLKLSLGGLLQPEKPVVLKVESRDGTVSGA
Chain of Cytochrome P450 1A2 (Homo sapiens) (P05177 whole entry, looked up): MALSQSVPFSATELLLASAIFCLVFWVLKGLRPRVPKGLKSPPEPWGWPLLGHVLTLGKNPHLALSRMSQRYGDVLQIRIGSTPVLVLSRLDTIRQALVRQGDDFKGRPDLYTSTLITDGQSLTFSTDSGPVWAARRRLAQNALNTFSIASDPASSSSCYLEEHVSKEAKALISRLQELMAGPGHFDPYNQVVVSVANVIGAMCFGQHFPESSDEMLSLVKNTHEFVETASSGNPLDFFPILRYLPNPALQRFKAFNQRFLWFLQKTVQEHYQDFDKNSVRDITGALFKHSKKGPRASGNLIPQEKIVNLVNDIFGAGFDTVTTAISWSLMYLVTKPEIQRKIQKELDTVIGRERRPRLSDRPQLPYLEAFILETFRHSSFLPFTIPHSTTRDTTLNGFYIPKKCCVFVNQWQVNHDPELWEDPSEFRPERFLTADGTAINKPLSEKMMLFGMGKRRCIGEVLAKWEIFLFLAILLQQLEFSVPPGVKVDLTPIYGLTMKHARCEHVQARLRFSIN
Chain of Glucocorticoid receptor (Homo sapiens) (P04150 whole entry, looked up, the tested form may be a part): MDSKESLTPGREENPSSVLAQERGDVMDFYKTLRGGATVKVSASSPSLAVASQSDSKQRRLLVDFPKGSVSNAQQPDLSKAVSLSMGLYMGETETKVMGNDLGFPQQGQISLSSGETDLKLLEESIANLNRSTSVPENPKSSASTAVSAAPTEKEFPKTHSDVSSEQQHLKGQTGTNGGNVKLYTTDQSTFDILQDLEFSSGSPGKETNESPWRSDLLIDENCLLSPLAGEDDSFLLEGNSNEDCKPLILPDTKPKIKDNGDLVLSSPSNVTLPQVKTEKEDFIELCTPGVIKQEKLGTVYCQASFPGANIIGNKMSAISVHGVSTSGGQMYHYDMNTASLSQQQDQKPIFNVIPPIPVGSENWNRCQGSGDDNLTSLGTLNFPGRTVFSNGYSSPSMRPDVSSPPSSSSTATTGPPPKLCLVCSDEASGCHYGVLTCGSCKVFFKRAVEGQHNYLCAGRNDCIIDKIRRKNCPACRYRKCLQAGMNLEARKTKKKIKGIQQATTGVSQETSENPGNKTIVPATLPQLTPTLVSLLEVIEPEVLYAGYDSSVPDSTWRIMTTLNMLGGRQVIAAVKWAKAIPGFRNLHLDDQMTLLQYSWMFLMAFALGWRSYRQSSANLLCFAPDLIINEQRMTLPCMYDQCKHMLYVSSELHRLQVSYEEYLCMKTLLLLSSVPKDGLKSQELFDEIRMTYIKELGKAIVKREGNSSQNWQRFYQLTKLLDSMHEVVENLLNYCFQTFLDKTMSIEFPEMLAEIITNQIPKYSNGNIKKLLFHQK
Chain of Lysosomal acid glucosylceramidase (Homo sapiens) (P04062 whole entry, looked up): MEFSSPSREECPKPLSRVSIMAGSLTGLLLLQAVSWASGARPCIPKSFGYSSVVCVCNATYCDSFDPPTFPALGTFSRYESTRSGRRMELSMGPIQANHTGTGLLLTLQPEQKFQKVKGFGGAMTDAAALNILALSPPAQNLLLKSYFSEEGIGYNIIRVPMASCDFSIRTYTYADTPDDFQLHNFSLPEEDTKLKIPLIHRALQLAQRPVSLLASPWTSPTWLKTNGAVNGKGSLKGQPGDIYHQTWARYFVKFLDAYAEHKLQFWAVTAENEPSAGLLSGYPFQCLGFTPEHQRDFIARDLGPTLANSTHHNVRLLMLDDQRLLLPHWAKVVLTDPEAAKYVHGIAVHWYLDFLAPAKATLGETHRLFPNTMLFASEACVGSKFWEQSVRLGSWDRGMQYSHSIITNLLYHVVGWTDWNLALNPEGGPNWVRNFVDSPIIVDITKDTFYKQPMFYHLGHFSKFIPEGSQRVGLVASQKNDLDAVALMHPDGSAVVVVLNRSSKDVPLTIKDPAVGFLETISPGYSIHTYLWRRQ
Chain of Ubiquitin carboxyl-terminal hydrolase 1 (Homo sapiens) (O94782 whole entry, looked up): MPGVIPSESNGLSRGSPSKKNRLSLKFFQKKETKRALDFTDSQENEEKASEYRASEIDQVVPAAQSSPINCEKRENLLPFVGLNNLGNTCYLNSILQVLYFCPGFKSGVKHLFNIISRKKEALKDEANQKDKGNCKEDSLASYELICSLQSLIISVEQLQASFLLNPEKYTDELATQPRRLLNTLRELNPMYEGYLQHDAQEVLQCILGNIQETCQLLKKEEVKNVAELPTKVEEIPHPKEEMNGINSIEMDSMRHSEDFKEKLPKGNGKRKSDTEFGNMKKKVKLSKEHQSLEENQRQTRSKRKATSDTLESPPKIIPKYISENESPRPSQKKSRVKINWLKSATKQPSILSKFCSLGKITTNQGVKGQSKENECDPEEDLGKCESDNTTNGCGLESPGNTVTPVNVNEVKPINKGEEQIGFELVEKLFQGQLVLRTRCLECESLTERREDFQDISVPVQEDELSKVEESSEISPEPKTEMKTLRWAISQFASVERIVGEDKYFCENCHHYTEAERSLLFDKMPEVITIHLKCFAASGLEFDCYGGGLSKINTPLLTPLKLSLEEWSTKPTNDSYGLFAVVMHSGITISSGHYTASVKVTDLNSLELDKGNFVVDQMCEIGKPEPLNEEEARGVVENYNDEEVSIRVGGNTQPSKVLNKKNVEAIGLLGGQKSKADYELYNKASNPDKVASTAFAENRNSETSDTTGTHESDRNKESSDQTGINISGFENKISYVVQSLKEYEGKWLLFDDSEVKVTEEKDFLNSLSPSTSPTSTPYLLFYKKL
Chain of Cytochrome P450 2C9 (Homo sapiens) (P11712 whole entry, looked up): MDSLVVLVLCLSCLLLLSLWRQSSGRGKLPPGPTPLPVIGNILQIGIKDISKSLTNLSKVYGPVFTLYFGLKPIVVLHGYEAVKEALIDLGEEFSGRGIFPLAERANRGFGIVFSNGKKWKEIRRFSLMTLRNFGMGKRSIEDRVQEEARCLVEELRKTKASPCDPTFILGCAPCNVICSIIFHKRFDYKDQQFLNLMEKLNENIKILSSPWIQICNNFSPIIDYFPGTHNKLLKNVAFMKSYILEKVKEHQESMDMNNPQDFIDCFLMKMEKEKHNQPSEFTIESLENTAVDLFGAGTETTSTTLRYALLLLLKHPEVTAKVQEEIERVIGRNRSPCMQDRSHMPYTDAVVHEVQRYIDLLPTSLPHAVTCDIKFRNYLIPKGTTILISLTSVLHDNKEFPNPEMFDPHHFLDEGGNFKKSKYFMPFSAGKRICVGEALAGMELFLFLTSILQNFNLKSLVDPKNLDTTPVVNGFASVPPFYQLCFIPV

CN(C)c1ncc2nc(-c3cccs3)c(=O)n(CCc3ccccc3)c2n1
active: Potency [3] 5.01 µM
inactive: Potency [1] > 11.4 µM | activity change, negative = inhibition [2] 14.4% | activity change, negative = inhibition [4] 9.39% | Potency [5] > 9.22 µM | Potency [6] > 46 µM | Potency [7] | Potency [8] | Potency [9] | Potency [10] | Potency [11] | outcome [12]

COc1ccccc1-c1cncnc1N(C)Cc1ccco1
inactive: Potency [1] > 11.4 µM | activity change, negative = inhibition [2] -9.6% | activity, negative = inhibition [13] 17% | Potency [5] > 46 µM | Potency [6] > 46 µM | Potency [14] | Potency [7] | Potency [16] | activation [17] -12.2% | Potency [8] | Potency [9] | Potency [10] | Potency [11] | outcome [12]
active: Potency [3] 15.8 µM | Potency [15] 1.26 µM

CNc1ncnc2ccc(-c3cccc(OC)c3)cc12
active: Potency [3] 0.501 µM | Potency [18] 0.501 µM | Potency [8] 0.501 µM | Potency [9] 0.501 µM | Potency [10] 0.282 µM
inactive: Potency [1] > 11.4 µM | activity change, negative = inhibition [2] -19.8% | activity, negative = inhibition [13] -20.2% | Potency [5] > 46 µM | Potency [6] > 46 µM | Potency [14] | Potency [7] | Potency [11] | outcome [12]

c1cncc(-c2nc(NCc3cccs3)c3ccccc3n2)c1
inactive: Potency [1] > 11.4 µM | activity change, negative = inhibition [2] -18.5% | activity, negative = inhibition [13] 1.18% | Potency [5] > 46 µM | Potency [6] > 46 µM | Potency [14] | Potency [16] | Potency [11] | outcome [12]
active: Potency [3] 0.316 µM | Potency [15] 2 µM | Potency [19] 6.31 µM | Potency [8] 1.58 µM | Potency [9] 1.26 µM | Potency [10] 2 µM

COc1cccc(Cn2c(=O)c(-c3cc(F)cc(F)c3)nc3cncnc32)c1
inactive: Potency [1] > 11.4 µM | activity change, negative = inhibition [2] 0.277% | activity change, negative = inhibition [4] 0.731% | activity, negative = inhibition [13] -1.76% | Potency [5] > 9.22 µM | Potency [6] > 46 µM | Potency [8] | Potency [9] | Potency [10] | Potency [11] | outcome [12]

COc1cccc(Cn2c(=O)c(-c3ccc(Cl)cc3)nc3cncnc32)c1
inactive: Potency [1] > 11.4 µM | activity change, negative = inhibition [2] -9.78% | activity change, negative = inhibition [4] -4.86% | activity, negative = inhibition [13] -0.792% | Potency [5] > 9.22 µM | Potency [6] > 46 µM | Potency [14] | Potency [8] | Potency [9] | Potency [10] | Potency [11] | outcome [12]
